Screens deposited in PubChem BioAssay by National Center for Advancing Translational Sciences (NCATS).
This is one part of a sample in which hits are shown more often than they occur.
RORgamma inh = blocks mouse ROR gamma transcriptional activity; P51450; Drosophila S2 Gal4-RORgamma UAS-luciferase reporter, 20 h; Potency, µM (series often up to 53.6 µM), actives largely listed as inhibitors; 310,000 tested, 5.4% active; AID 2551; note: nearly all actives have a fitted effect of over 60% in size
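Drosophila Schneider cells stably carrying a metallothionein-driven Gal4 DBD–ROR gamma fusion and a UAS-Photinus luciferase reporter were exposed to compound for 1 hr, then induced with copper sulfate (700 uM final) for 20 hr at ambient temperature before luminescence reading.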
ERG-DNA inh = blocks human ERG Ets domain binding to DNA; fluorescence polarization, His-ERG Ets domain / labelled DNA; Potency, µM (series often up to 76.9 µM), hits mostly inhibitors; 370,000 tested, 0.028% active; active = well fitted inhibition curve with a large enough effect in the polarisation, with a control signal flat; inconclusive = small, poorly fitted or top-dose-only effect, or effect the other way, or a change in a side signal; inactive = no such curve, though single readings can be large or run the other way; the % refers to the polarisation;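 note: polarization taken with two DNA probes labelled with fluorescein and Texas red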
Target sequence (P11308 whole entry, looked up, the tested form may be a part): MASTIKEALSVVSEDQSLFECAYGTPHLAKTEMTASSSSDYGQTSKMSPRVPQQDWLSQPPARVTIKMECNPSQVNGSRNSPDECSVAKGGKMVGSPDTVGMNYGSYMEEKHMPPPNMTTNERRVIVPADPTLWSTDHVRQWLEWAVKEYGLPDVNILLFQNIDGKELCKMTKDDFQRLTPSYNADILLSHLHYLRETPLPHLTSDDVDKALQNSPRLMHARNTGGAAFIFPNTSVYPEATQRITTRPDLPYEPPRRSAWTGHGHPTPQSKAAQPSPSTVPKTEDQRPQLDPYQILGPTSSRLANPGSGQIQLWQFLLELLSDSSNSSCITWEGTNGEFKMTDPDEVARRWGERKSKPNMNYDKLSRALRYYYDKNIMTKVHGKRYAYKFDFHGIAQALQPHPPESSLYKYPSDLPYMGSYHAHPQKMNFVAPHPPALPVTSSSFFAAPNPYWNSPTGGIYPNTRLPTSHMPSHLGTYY
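His-tagged ERG Ets domain (1 uM in the protein solution; 300mM KCl, 50mM Tris-HCl, 1mM EDTA, 1mM DTT, pH 7.5) received compound, then a probe mix of 5 nM fluorescein-DNA and 100nM Texas-615-DNA. Fluorescence polarization was read for both dyes.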
Giardia kill = Giardia lamblia killing | Giardia lamblia trophozoite viability | activity change, % at 7.66 µM, hits read low | 340,000 tested, 0.15% active; in the data active = activity change below about -80%; inconclusive = between about -30% and that limit;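 note: parasites exposed to compound for two days anaerobically before the ATP read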
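Giardia lamblia trophozoites (100 cells/well) were incubated with compounds for 48 h at 37 deg C under anaerobic conditions. Viability was read as ATP content by one-step luminescence after 15-30 min at room temperature.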
VP16 counter = Gal4-VP16 reporter inhibition counter-screen; 310,000 tested, 3.5% active; Potency, µM (series often up to 53.6 µM), hits mostly inhibitors; AID 2546; Drosophila S2 Gal4-VP16 UAS-luciferase, luminescence, 20 h;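 note: Gal4-VP16 expression switched on by copper sulfate through the metallothionein promoter; nearly all actives have a fitted effect of over 50% in size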
Integrin act MD = integrin-mediated muscular dystrophy alleviation activation. alpha7betagal myoblasts, beta-gal FDG fluorescence, 48 h. Potency, µM (titrated, usually from 38.3 µM), most hits filed as activators. 350,000 tested, 0.064% active; note: nearly all actives have a fitted effect of over 60% in size
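Alpha7betagal+/- myoblasts (passage 13) were plated 16-24 hr, then exposed to compounds (1:260 dilution of DMSO stock) for 48 hours at 37C. After MPER lysis, β-galactosidase reporter activity was read as FDG fluorescence (ex 480/em 540) after 30 minutes.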
Numbers stand for hits; - = inactive; ? = inconclusive; . = not tested or not shown; [ ] = remark or other dose. Unless noted, calls come from the whole dose curve; as a rule, active = well fitted curve in the direction sought with a large enough effect; inconclusive = small, poorly fitted or top-dose-only effect, or another doubt; inactive = no such curve, though single readings can be large; an effect the other way counts as inactive or inconclusive.

SMILES | RORgamma inh | ERG-DNA inh | Giardia kill | VP16 counter | Integrin act MD
O=C(COc1ccccc1[N+](=O)[O-])N1CCCc2ccccc21 | - | ? | - | - | -
COc1cc(CC(=O)Nc2sc3c(c2C(N)=O)CCCC3)cc(OC)c1OC | - | - | - | - | -
CC(NC(=O)COC(=O)c1ccco1)C12CC3CC(CC(C3)C1)C2 (centres undefined) | . | . | - | . | .
O=C(O)CCn1cc(/C=C2/NC(=S)N(c3ccccc3)C2=O)c(-c2ccccc2)n1 | - | - | - | ? | 20µM
COc1cccc(C(=O)NC(=S)Nc2ccccc2N2CCCC2)c1 | 4µM | - | - | 13µM | -
CCCCCCC1=Cc2cc(OC)c(OC)cc2C(C2(C(=O)OCC)CCCC2=O)O1 (centres undefined) | -[10 µM] | . | . | -[10 µM] | .
Cc1ccc(C2(c3noc(CN(C)Cc4ccccn4)n3)CCCC2)cc1 | 16µM | - | - | - | -
O=C(Nc1ncc([N+](=O)[O-])s1)c1cccc([N+](=O)[O-])c1 | - | - | -92.8 | ? | -
Cc1ccccc1Cn1c2ccccc2c2cnn(CC(=O)NCCCc3ccccc3)c(=O)c21 | . | - | . | . | .
CCn1c(-c2cc(Cl)ccc2OC)n[nH]c1=S | 6.3µM | - | - | ? | -
O=C(NNC1=Nc2cc([N+](=O)[O-])ccc2OC1)c1ccccc1Cl | 1µM | - | - | - | -
CN1CCN(C(=S)Nc2ccc(Cl)cc2Cl)CC1 | - | - | - | - | -
CN(C)C1(CNC(=O)COc2cccc(Cl)c2)CCCCC1 | . | - | . | . | .
O=C(Cn1cc(SCc2cccc(F)c2)c2ccccc21)N1CCCC1 | . | - | . | . | .
S=C(Nc1cc(Cl)cc(Cl)c1)N1CCCC1 | 5.01µM | - | ? | ? | -
Cc1cc(C)cc(-n2c(SCC(N)=O)nc3c([nH]c4ccccc43)c2=O)c1 | . | - | . | . | .
O=C(CNC(=O)C1CCCCC1)NC1CCCCC1 | - | - | - | - | -
CCc1c(O)nc(SCC(=O)Nc2ccc(Cl)cc2)n(-c2ccccc2)c1=O | . | . | . | . | -
C=CCNC(=S)N(Cc1ccccc1)Cc1ccccc1 | ? | - | - | - | -
CCn1c(=S)[nH]c2scc(-c3cccs3)c2c1=O | 0.708µM | - | - | 3.16µM | ?
C=CCN1C(=O)N/C(=C/c2ccc(C)o2)C1=O | 5.6µM | - | - | 5µM | ?
O=C(Oc1ccc(Cl)c2cccnc12)c1ccco1 | 0.89µM | - | - | 1.6µM | -
O=C1COc2ccc(C(=O)CSc3nc4ccccc4c(=O)n3-c3ccc(Cl)c(Cl)c3)cc2N1 | - | - | - | - | -
CC(CCc1ccccc1)NC(=S)NC(=O)c1ccco1 (centres undefined) | 11.2µM | - | - | - | -
Cc1cc(C)nc(-n2nc(C)cc2NC(=O)CN2CCCC(C)C2)n1 (centres undefined) | 0.71µM | . | - | 5.6µM | -
SMILES | RORgamma inh | ERG-DNA inh | Giardia kill | VP16 counter | Integrin act MD
O=C(COc1ccc(Cl)cc1Cl)NNC(=S)Nc1ccc(F)cc1 | 3.5µM | - | - | ? | -
O=C1/C(=C/c2cccs2)NC(=S)N1C1CC1 | 7.1µM | - | - | ? | -
COc1ccc(-c2nc3ccc(NC(=O)COC(C)=O)cc3c(=O)n2Cc2ccccc2)cc1COc1ccc(NC(C)=O)cc1 | . | . | - | . | .
COCC1CCN(C(=O)c2cc(COc3cccc4cnccc34)on2)CC1 | - | - | - | 13µM | -
NC(=S)NN=C1c2ccccc2-c2c(F)c(F)c(F)c(F)c21 | . | . | - | . | -
Cc1ccc(C)c(-n2c(-c3ccncc3)n[nH]c2=S)c1 | 10µM | - | - | - | -
O=C(c1ccccc1)N1CCc2ccccc21 | - | - | - | ? | -
Cc1cccc(NCc2ccc(N(C)C)cc2)n1 | ? | - | - | - | -
Cc1cc(C(=O)N/N=C\c2cc(C(C)(C)C)ccc2O)n[nH]1 | 2.2µM | - | - | 5.6µM | -
Cc1ccc(Cn2c(C(C)NC(=O)c3ccccc3)nc3ccccc32)cc1 (centres undefined) | . | - | . | . | .
